Compound activity as filed in PubChem.
Mot1-301 SUMO: blocks SUMOylation pathway, rescuing yeast Mot1-301 growth; 320,000 tested, 1% active; growth rescue, % at 18.8 µM; AID 2716; S. cerevisiae Mot1-301 growth rescue, ATP luminescence, 38.5C; percent above DMSO median, 100 means doubled;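 active = every valid replicate shows activation above 250% relative to neutral control wells; inactive = the rest, any valid replicate at or below 250%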
NALP1 inh: inhibitors of NALP1 inflammasome in yeast; S. cerevisiae NALP1/ASC/caspase-1 growth, X-gal OD620, 72 h; inhibition, % at 10 µM; 280,000 tested, 0.61% active; AID 2071; in the data active = inhibition mostly above about 24%, no sharp cut-off; inactive = mostly below about 32%
CHT inh: inhibits the human high affinity choline transporter | Q9GZV3 | CHT-expressing cells, membrane potential dye, choline response; active compounds read low | B-score at 10 µM | 310,000 tested, 0.86% active | AID 488975;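 active = B-score over 3 SD under the library average, and starting fluorescence ratio not unusually high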;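 note: choline stimulus applied at its EC90 after an EC20 pre-addition; B-score computed on integrated fluorescence ratio after choline addition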
Target sequence (Q9GZV3 whole entry, looked up): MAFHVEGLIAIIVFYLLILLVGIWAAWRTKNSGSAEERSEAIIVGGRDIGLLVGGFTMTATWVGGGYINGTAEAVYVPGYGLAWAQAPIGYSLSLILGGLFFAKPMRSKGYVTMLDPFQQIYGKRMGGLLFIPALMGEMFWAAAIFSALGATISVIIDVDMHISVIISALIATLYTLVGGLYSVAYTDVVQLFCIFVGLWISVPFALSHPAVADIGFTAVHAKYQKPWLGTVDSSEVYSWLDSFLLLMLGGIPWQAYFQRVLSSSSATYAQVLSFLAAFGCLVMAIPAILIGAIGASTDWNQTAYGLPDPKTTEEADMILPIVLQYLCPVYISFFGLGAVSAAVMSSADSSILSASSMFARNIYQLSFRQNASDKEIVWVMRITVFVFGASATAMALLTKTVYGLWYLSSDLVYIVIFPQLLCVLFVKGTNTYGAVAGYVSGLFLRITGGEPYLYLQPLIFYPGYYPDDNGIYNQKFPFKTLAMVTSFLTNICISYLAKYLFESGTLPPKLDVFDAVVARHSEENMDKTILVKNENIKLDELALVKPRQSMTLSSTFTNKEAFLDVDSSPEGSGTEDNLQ
CHT PAM: allosteric activators of human choline transporter CHT | Q9GZV3 | CHT-expressing cells, membrane potential dye, choline EC20; active compounds read high; LV-AA mutant CHT in HEK293 cells | B-score at 10 µM | 310,000 tested, 0.49% active;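 active = initial fluorescence not abnormally high and integrated response B-score, plate-corrected, over 3 SD above library mean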
NLRP3 yeast inh: NALP3 inhibition in yeast | 330,000 tested, 0.39% active | Yeast reconstituted NLRP3/ASC/caspase-1, beta-gal luminescence, 24 h | inhibition, % at 10 µM;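 active = inhibition of 50% or more; inactive = inhibition below 50%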
Bfl-1 A1 inh: inhibitors of the anti-apoptotic protein A1, read as caspase activation. MEF A1-2A-BIM cells, Caspase-Glo 3/7 luminescence, 3 h; percent of clofoctol response, vehicle zero. 330,000 tested, 0.066% active. caspase activation, % (test concentration not listed). AID 2462;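 active = over half of replicate activation scores above 10%, or exactly half above 10 with the replicate mean above 10; inconclusive = replicate mean below 10 yet half the replicates above 10; inactive = over half of replicates below 10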
CHT block conf: confirmation of human choline transporter CHT inhibitors; shares compounds with CHT inh; CHT-expressing cells, choline membrane potential dye; LV-to-AA substituted CHT, HEK293 cells; CHT activity remaining % of control (active compounds read low), % at 10 µM; 2,400 tested, 70% active;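 active = choline transporter activity left, mean of duplicates at 10 µM, below buffer-only control mean minus 3 SD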;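 note: depolarization triggered by choline at its EC90 following an EC20 pre-addition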
HEK293 MPD ctr: counter-screen for CHT inhibitors: effect in parental HEK293 cells; shares compounds with CHT inh; membrane potential dye, choline response; active = decrease or increase beyond buffer ±3SD; membrane potential ratio readout (active if shifted either direction beyond buffer ±3SD; no single direction) at 10 µM; 2,400 tested, 4% active; AID 493222;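 note: parental cells lack the transporter so any hit is non-specific; ratio is peak minus trough fluorescence over baseline after EC90 choline challenge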
A number is an active result; – = inactive; ? = inconclusive; · = not tested or not shown. Rows were chosen to be rich in hits. Some 3% of all compounds tested hit in one or more screens of this group.

SMILES	Mot1-301 SUMO	NALP1 inh	CHT inh	CHT PAM	NLRP3 yeast inh	Bfl-1 A1 inh	CHT block conf	HEK293 MPD ctr
COC(=O)C(C)Oc1ccc2cc(-c3ccccc3)c(=O)oc2c1 (configuration not stated)	–	–	–	–	–	–	·	·
CCOc1ccc(NC(=O)C2CCN(C(=O)C3CC(=O)N(c4ccc(C)cc4)C3)CC2)cc1 (configuration not stated)	–	–	–	–	–	–	·	·
O=C1NC(=O)/C(=C\c2ccc(O)cc2O)S1	·	–	–	–	–	–	·	·
CC(=O)C1=C(c2ccccc2)NC(=O)NC1c1cccs1 (configuration not stated)	–	–	–	–	–	–	·	·
COc1cccc(CNC(=O)[C@@H](C)N2C(=O)N3CCc4c([nH]c5ccc(OC)cc45)C3(C)C2=O)c1 (some centres not stated)	–	–	–	–	–	–	·	·
Cc1ccc(-c2noc(CNS(=O)(=O)c3ccccc3)n2)cc1	–	–	–	–	–	–	·	·
c1ccc(CN2CCN(c3nc4ccccc4n4cnnc34)CC2)cc1	–	–	-5.53	–	–	–	59.0%	–
Cc1noc(/C=C/c2cccs2)c1S(=O)(=O)N1CCC(C(=O)NCCCN2CCC(C)CC2)CC1	·	–	-5.1	–	–	–	–	–
O=[N+]([O-])c1ccc(NNC(=S)Nc2ccc(F)cc2)cc1	–	–	-6.9	–	–	–	–	–
Cc1nn(-c2ccccc2)c2[nH]c(=O)cc(C(F)(F)F)c12	–	37.5	-5.18	–	–	–	36.6%	–
CC1(C)CC(=O)C2=C(C1)OC1=C(C(=O)CC(C)(C)C1)C2c1ccc(O)c([N+](=O)[O-])c1	–	–	–	–	–	–	·	·
COc1cc(C(=O)OCC2CC(c3ccccc3)=NO2)cc(OC)c1OC (configuration not stated)	–	–	–	–	–	–	–	–
CC(NC(=O)Cc1ccc(S(=O)(=O)N2CCOCC2)s1)c1ccc(Cl)c(Cl)c1 (configuration not stated)	–	·	-7.1	–	–	–	57%	–
Cc1ccc(C)c(C(=O)COc2ncnc3ccccc23)c1	–	–	-5.2	–	–	–	42%	–
CN(CC(=O)Nc1ccc(N2CCOCC2)cc1)C(=O)C1CCCC1	–	–	-8.27	–	–	–	–	–
O=C(CN(Cc1ccc(Cl)cc1)C(=O)CNS(=O)(=O)c1ccc(F)cc1)NCC1CCCO1 (configuration not stated)	–	–	–	–	–	–	·	·
O=C(CC1C(=O)NCCN1C(=O)Nc1ccccc1)Nc1cc(Cl)cc(Cl)c1 (configuration not stated)	–	–	-5	–	–	–	16%	–
S=c1[nH]c2cc(Cl)ccc2s1	–	–	-5	–	–	–	54%	–
O=C(CSc1nc2ccccc2[nH]1)NCc1ccc2c(c1)OCO2	–	–	–	–	–	–	·	·
O=C(NCc1ccccc1C(F)(F)F)c1cccc2c1C(=O)c1ccc(N3CCCCC3)cc1S2(=O)=O	–	·	·	·	–	–	·	·
N#Cc1nc(NCC(F)F)nc(Nc2cc(F)cc(F)c2)n1	–	·	·	·	–	–	·	·
CC1CCCN(C(=O)C2CCC(CNc3c(N4CCCCC4)c(=O)c3=O)CC2)C1 (configuration not stated)	–	·	-5.95	–	–	–	–	–
CC(C)c1cn(C2OC(COC(=O)c3ccccc3)C(OC(=O)c3ccccc3)C2OC(=O)c2ccccc2)c(=O)[nH]c1=O (configuration not stated)	–	·	–	–	–	–	·	·
Cc1c(NC(=O)/C=C/c2cn(-c3ccccc3)nc2-c2ccccc2)c(=O)n(-c2ccccc2)n1C	–	–	-5.7	–	–	–	65%	–
O=C(CCl)N(c1ccc(Cl)cc1)c1c[nH]c2ccccc12	–	–	-5.9	–	–	–	56%	–
SMILES	Mot1-301 SUMO	NALP1 inh	CHT inh	CHT PAM	NLRP3 yeast inh	Bfl-1 A1 inh	CHT block conf	HEK293 MPD ctr
NC(=O)C1CCN(c2nc(-c3ccc4ccccc4c3)cs2)CC1	–	·	·	·	–	–	·	·
COc1cc(/C=C2\SC(=Nc3ccccc3OC)NC2=O)ccc1O	–	–	-5.39	–	–	–	–	–
N#Cc1nc(Cc2cccc3ccccc23)oc1N1CCOCC1	–	–	-5.33	–	–	–	58.9%	–
Cc1ccc(NC(=S)NNC(=O)c2cccc([N+](=O)[O-])c2)cc1Cl	–	–	-5.68	–	–	–	54.1%	–
COc1ccc(CNS(=O)(=O)CCNC(=O)c2ccc(OC)cc2)cc1	–	·	–	–	–	–	·	·
O=C(CCNC(=O)c1ccccc1)NNC(=O)c1ccccc1Br	–	·	·	·	–	–	·	·
Cc1cc(Cl)c(S(=O)(=O)N2CCCC2)cc1OCC(=O)NC1CCCCC1	–	–	-5.16	–	–	–	57.3%	–
NS(=O)(=O)c1cccc(NC(=O)CSc2nnc(C3CC3)n2Cc2ccccc2)c1	–	–	-5.9	–	–	–	–	–
CCOc1ccc(CN2CCC(C(=O)Nc3cccc(-c4ccn[nH]4)c3)CC2)cc1Cl	·	–	–	–	–	·	·	·
OCCNCc1cccc(Br)c1	–	–	–	–	–	–	·	·
NS(=O)(=O)c1ccc(CCNC(=O)c2ccc3nccnc3c2)cc1	–	·	·	·	–	–	·	·
C=CCNC(=S)NNC(=O)c1cc(-c2cccnc2)nc2ccccc12	–	–	–	–	–	–	·	·
O=C(CCc1ccccc1O)NC1CCCc2ccccc21 (configuration not stated)	–	–	-6.2	–	–	–	–	–
CCn1c(SCC(=O)N2CCCc3ccccc32)nc2ccccc2c1=O	·	–	-6.1	–	–	–	–	–
CCCCCCCCN1[C@@H](CC(=O)O)c2ccc(C(F)(F)F)cc2S1(=O)=O	–	·	-6.1	–	–	?	64.7%	–
CCCN1CCc2c(sc(NC(=O)C3CCN(S(=O)(=O)c4cccs4)CC3)c2C(N)=O)C1	–	·	–	–	–	–	·	·
CCOC(=O)N1CCN(C(=O)CCCn2c(=O)[nH]c3ccccc3c2=O)CC1	–	–	-5.9	–	–	–	5.0%	–
O=S(=O)(c1cccc(F)c1)N1CCN(c2nc(-c3cccnc3)nc3ccccc23)CC1	–	·	·	·	–	–	·	·
CCN1CCN(c2cc(C)c3cc(NC(=S)N4CCOCC4)ccc3n2)CC1	–	–	-5.8	–	–	–	39%	–
